Mtb UGM inh = blocks M. tuberculosis UGM enzyme. P9WIQ1. purified UGM, fluorescence polarization probe displacement. inhibition, % at 10 µM. 320,000 compounds, 0.06% hits. AID 504406; in the data active means inhibition above about 10%, passing the limit was not always enough
Target sequence (P9WIQ1 whole entry, looked up): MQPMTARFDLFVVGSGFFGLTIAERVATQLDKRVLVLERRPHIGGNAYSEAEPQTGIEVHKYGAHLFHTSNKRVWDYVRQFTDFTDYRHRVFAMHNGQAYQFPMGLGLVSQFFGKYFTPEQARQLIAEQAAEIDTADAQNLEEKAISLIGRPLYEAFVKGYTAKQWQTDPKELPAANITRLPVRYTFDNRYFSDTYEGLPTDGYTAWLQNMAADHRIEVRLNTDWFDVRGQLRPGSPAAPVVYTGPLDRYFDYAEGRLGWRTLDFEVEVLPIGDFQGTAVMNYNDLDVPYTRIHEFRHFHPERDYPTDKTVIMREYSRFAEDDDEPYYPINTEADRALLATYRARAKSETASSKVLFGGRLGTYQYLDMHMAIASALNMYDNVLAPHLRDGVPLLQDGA
Rv3671c inh = Rv3671c (M. tuberculosis) protease inhibition | P9WHR9 | inhibition, % at 5.96 µM | 320,000 compounds, 0.048% hits | AID 2606; in the data active means inhibition above about 38%;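 further: extracellular domain of Rv3671c used as enzyme; 0% = enzyme with DMSO and 100% = no enzyme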
Mtb FBA inh = inhibitors of M. tuberculosis fructose-bisphosphate aldolase. P9WQA3. purified M. tuberculosis FBA, fluorescence read-out. inhibition, % at 1 µM. 360,000 compounds, 2.3% hits. AID 588726;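 further: 0% = vehicle and 100% = reference inhibitor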
GDH-TPI counter-1 = inhibits GDH-TPI coupling enzymes, artifact for Mtb FBA screen; GDH-TPI coupled enzyme counterscreen, NADH absorbance; inhibition, % at 4.8 µM; 360,000 compounds, 1.2% hits; AID 588335; in the data active means inhibition above about 30%;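 further: 0% = DMSO wells and 100% = wells lacking the enzyme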
Mtb FBA confirm = Mtb FBA inhibition, confirmed; inhibition, % at 1 µM; 5,600 compounds, 78% hits; shares compounds with Mtb FBA inh; purified M. tuberculosis FBA, fluorescence read-out; AID 651616;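 further: 0% = vehicle wells and 100% = reference inhibitor wells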
GDH-TPI counter-2 = inhibits GDH-TPI coupling enzymes, flagging Mtb FBA hits. shares compounds with Mtb FBA inh. GDH-TPI coupled enzyme counterscreen, fluorescence. inhibition, % at 1 µM. 5,600 compounds, 81% hits; in the data active means inhibition above about 10%
The depositor's hits bear a star; x = no result shown; + = active, no number. An excerpt weighted towards active compounds, which were near 3.5% of everything screened. Unless noted, no stated cut-off is given here; in the data, active means inhibition above about 27%; inactive means the rest.

SMILES | Mtb UGM inh | Rv3671c inh | Mtb FBA inh | GDH-TPI counter-1 | Mtb FBA confirm | GDH-TPI counter-2
O=C(O)CCc1ccc(-c2ccccc2)n1CC1CCCO1 (configuration not stated) | 1.5 | 0.5 | 36.9* | -0.8 | 133.4* | 118.5*
CCCNC(=O)C1(C)CCN(Cc2ccc(-n3ccnc3)cc2)C1 (configuration not stated) | x | x | 0.8 | 4.6 | x | x
c1ccc(N2CC3COc4ccccc4C3=N2)cc1 (configuration not stated) | x | x | 57.9* | 17.2 | 73.1* | 71.2*
CCN(CC)C(=O)COc1ccc2c3c(c(=O)oc2c1C)CCCC3 | 1.1 | -3.2 | 63.7* | 10.4 | + | +
COc1ccc(-c2cc(C(=O)OCc3ccccn3)c3ccccc3n2)cc1 | 1.8 | 0.5 | 43.5* | 0.7 | 107.3* | 86.0*
C/C=C(/C)C(=O)OC1c2c(ccc3ccc(=O)oc23)OC(C)(C)C1OC(C)=O (configuration not stated) | 0.0 | -2.4 | 15.3 | 14.3 | x | x
O=C(Cn1ccc2ccccc2c1=O)N1CCN(Cc2ccc3c(c2)OCO3)CC1 | 1.1 | 2.2 | 0.5 | 4.5 | x | x
COc1ccc(CN2CCNC(=O)C2CC(=O)N(C)Cc2nc(C)cs2)c(OC)c1 (configuration not stated) | 1.2 | -6.7 | 2.8 | 5.7 | x | x
CC(NC(=O)C1=CC=CN2CCS(=O)(=O)N=C12)c1ccc(Cl)c(Cl)c1 (configuration not stated) | 0.0 | 0.5 | 15.9 | 17.5 | x | x
Cc1ccc(C=Nc2ccccc2C(=O)Nc2ccccc2)cc1 | 1.4 | -5.2 | 38.8* | 7.1 | 136.2* | 102.6*
COc1ccc(OC)c2c1C(=O)C(Cl)=C(Cl)C2=O | 1.0 | 0.9 | -2.3 | 3.1 | x | x
CCOC(=O)c1ccc(-c2ccc(C=O)o2)cc1 | -0.7 | 0.3 | 16.5 | 21.5 | x | x
COc1cc(/C=C/C(=O)Nc2ccncc2)cc(OC)c1OC | -2.4 | 3.4 | 37.9* | 16.5 | 74.2* | 66.0*
Cc1cccc(C)c1NC(=O)Cn1nc(-c2ccc(Cl)s2)ccc1=O | -2.9 | 4.7 | 4.0 | 20.5 | x | x
Cc1noc(C)c1CSCc1ccc(Cl)cc1 | 2.8 | 0.6 | 1.3 | 5.7 | x | x
C[C@@H](NC(=O)c1[nH]cnc1C(=O)Nc1cccc(Cl)c1)c1ccccc1 | -2.2 | -15.0 | -0.8 | 6.0 | x | x
CCC1CN(S(=O)(=O)c2cc(-c3cc(C)no3)ccc2OC)c2cc(C)ccc2O1 (configuration not stated) | 0.0 | -16.0 | -1.1 | 5.6 | x | x
CCS(=O)(=O)Nc1cccc(-c2nc3cccnc3s2)c1 | -2.8 | 2.2 | 2.6 | 5.2 | x | x
NC1=NC(=O)C(c2ccccc2)(c2ccccc2)S1 | x | x | -1.4 | -1.4 | x | x
CC(=O)C1=C(O)C(=O)N(c2ccc(S(=O)(=O)Nc3nccs3)cc2)C1c1ccc([N+](=O)[O-])cc1 (configuration not stated) | 1.5 | -0.8 | -3.4 | 28.0 | x | x
CC(=O)NC(Cc1ccccc1)C(=O)N1CCN(C(=O)c2ccco2)CC1 (configuration not stated) | 1.5 | -1.0 | 0.6 | 2.6 | x | x
COCCNC(=O)C(c1ccc(C)cc1)N(C(=O)CCC(=O)Nc1ccccn1)C1CCCCC1 (configuration not stated) | -3.1 | 3.7 | -1.4 | 3.5 | x | x
COCCCNC(=O)C[C@H]1C[C@H](C(=O)N(C(C)C)C(C)C)[C@@]2(C)c3[nH]c4cc(-c5ccco5)ccc4c3CCN2C1=O | x | x | 31.5* | 11.5 | 128.1* | 104.4*
COc1ccc2cc(C(=O)NCc3ccccc3)c(=O)oc2c1 | -2.5 | -4.1 | 32.9* | 16.3 | 65.3* | 49.6*
CCN(C(=O)COC(=O)c1cc(=O)[nH]c2ccccc12)C1CCS(=O)(=O)C1 (configuration not stated) | -0.6 | 8.9 | 2.2 | 10.0 | x | x
SMILES | Mtb UGM inh | Rv3671c inh | Mtb FBA inh | GDH-TPI counter-1 | Mtb FBA confirm | GDH-TPI counter-2
Cc1cc(OC(C)C(=O)NCc2ccccn2)c2c(C)c(C)c(=O)oc2c1 (configuration not stated) | -1.7 | -5.2 | 43.6* | 10.3 | + | 172.8*
COc1ccc2oc(=N)c(C(=O)NCc3ccccc3)cc2c1 | 0.2 | x | 13.9 | 3.1 | x | x
CN1CC=C2C(C#N)=C(N)C(C#N)(C#N)C(c3ccsc3)C2C1 (configuration not stated) | 4.3 | 9.6 | 29.9* | 8.3 | 79.2* | 65.0*
CN(CC(=O)NCc1ccco1)CC(=O)Nc1cc(S(C)(=O)=O)ccc1Cl | x | x | 2.7 | 0.7 | x | x
COc1ccc(-c2ccc3c(=O)cc(-c4ccsc4)oc3c2)cn1 | -0.5 | -38.6 | 47.9* | 15.0 | 9.7 | 1.1
C[C@H](CO)N1C[C@H](C)[C@@H](CN(C)S(=O)(=O)c2ccccc2)Oc2c(NC(=O)Nc3ccc4c(c3)OCO4)cccc2C1=O | -2.1 | 1.9 | 2.8 | 10.9 | x | x
CCCCn1c(=O)nc2n(-c3ccccc3)c3ccccc3cc-2c1=O | 3.5 | -4.9 | 45.6* | 10.4 | 122.5* | 98.0*
CCn1c(-c2cc(-c3ccc(C)cc3)nc3ccccc23)n[nH]c1=S | 0.1 | -0.1 | -1.1 | 4.1 | x | x
N#C/C(=C\c1ccc(Cl)cc1Cl)c1n[nH]c(Cn2cncn2)n1 | -1.4 | 0.5 | 36.2* | 21.0 | + | 164.8*
CCOC(=O)N1CCC2(CC1)CC(=O)c1cc(O)ccc1O2 | 0.6 | 0.5 | 2.4 | 12.2 | x | x
O=C1c2cccc3cccc(c23)C(=O)N1CCO | x | x | 51.3* | 33.0* | 158.2* | 162.4*
COCCn1cc(C(=O)NCCCN2CCC(C)CC2)c2c3ccccc3n(C)c2c1=O | 0.1 | 4.8 | 28.4* | 12.1 | + | +
COc1ccc(/C=N/NC(=O)CC(=O)NCc2cccnc2)c(OC)c1 | -3.1 | -2.1 | -1.6 | 17.7 | x | x
O=C(c1ccco1)N1CCc2[nH]nc(-c3ccccc3)c2C1 | 0.6 | 4.6 | 2.1 | 9.5 | x | x
O=C(/C=C/c1ccccc1)NNC(=O)c1cccs1 | 2.4 | 3.2 | -0.4 | 8.0 | x | x
COc1cccc(/C=N/NC(=O)CC2C(=O)NN=C2C)c1OC (configuration not stated) | 3.0 | -3.7 | 11.9 | 11.8 | x | x
Cc1cnc(N)c2c(=O)oc3ccccc3c12 | -0.1 | 7.7 | 60.5* | 0.5 | + | +
Cc1cccc(-c2nc(C#N)c(N3CCCCC3)o2)c1 | 2.9 | -12.1 | 37.8* | 4.4 | 35.5* | 32.6*
CCN(CC)CCCNC(=O)c1cn(C)c(=O)c2c1c1ccccc1n2C | 0.4 | -4.3 | 30.1* | 5.2 | 83.3* | 70.7*
CCOC(=O)NN1C(=O)c2ccccc2NC1c1ccc(OC)cc1 (configuration not stated) | -1.4 | 3.8 | 40.1* | 8.5 | 140.5* | 119.5*
CCn1c(=O)c2cc(C(=O)NCCCOC)sc2c2ccccc21 | -2.5 | 6.3 | 53.6* | 26.5 | + | 186.0*
C/C(=N/NC(=O)COc1ccc(C(C)(C)C)cc1)c1ccc(N2CCOCC2)cc1 | x | x | 3.0 | 21.1 | x | x
COc1ccc2oc(C(=O)OCC(=O)NC3CC3)c(C)c2c1 | -1.0 | 3.6 | 44.0* | 3.9 | + | +

Screening data as filed in PubChem.
